Results reported in PubChem BioAssay AID1745847 (National Center for Advancing Translational Sciences (NCATS), 2022).
The campaign covered roughly 2,100 compounds. About 670 (32%) were called active. Roughly 50% stayed inconclusive and do not appear here. The list shows a part of the results. Unmarked numbers belong to inactive results. The call rests on the fitted dose curve; in most records, active means well fitted inhibition curve with a large enough effect; inconclusive means small, poorly fitted or top-dose-only effect; inactive means no such curve, though single readings can be large or run the other way.

Assay: CMV-Luciferase Counterscreen for Inhibitors of ATXN expression; further: nearly all actives have a fitted effect of over 55% in size
Conditions: HEK-293 CMV-luciferase reporter, luminescence, 24 h; series mostly up to 57.5 µM; activity change, negative = inhibition: at the top concentration
On the % scale 0 is the no-effect control and ±100 the full control effect; potency means the concentration at half of the fitted maximal effect.

Row | SMILES | Potency | activity change, negative = inhibition
1 | CC(=O)Nc1ccc(NC2=Nc3ccccc3N3C2=Nc2c(c(C)nn2-c2ccccc2)C3c2ccccc2)cc1 (stereo not given) | 1.12 µM (active) | –
2 | CCCNC(=O)c1ccc2c(=O)c(O)c(-c3cccc(Br)c3)[nH]c2c1 | 20 µM (active) | –
3 | Cc1ccc(-c2noc(CCCC(=O)NC3CCCC3)n2)cc1 | 7.08 µM (active) | –
4 | O=C(NCC1CC1)c1ccc2c(c1)S(=O)(=O)c1cc(Cl)ccc1C2=O | – | -10.6% [at 11.4 µM]
5 | C[C@H]1O[C@@H](O[C@H]2[C@@H](O)C[C@H](O[C@H]3[C@@H](O)C[C@H](O[C@H]4CC[C@@]5(C)[C@H](CC[C@@H]6[C@@H]5C[C@@H](O)[C@]5(C)[C@@H](C7=CC(=O)OC7)CC[C@]65O)C4)O[C@@H]3C)O[C@@H]2C)C[C@H](O)[C@@H]1O | – | -12%
6 | Cc1ccc(OCC(=O)N/N=C/c2cccc3cccnc23)cc1 | 20 µM (active) | –
7 | CCOC(=O)Cn1cc(C(=O)c2ccco2)c2ccccc21 | – | -4.82% [at 11.4 µM]
8 | CN1C/C(=C/c2cccnc2)C(=O)/C(=C/c2cccnc2)C1 | – | -8.05% [at 11.4 µM]
9 | Cn1nccc1C(=O)N1CCCC(C(=O)c2cccc3ccccc23)C1 (stereo not given) | – | -16.4%
10 | COc1cccc(/C=N/NC(=O)c2c(C)nc3ccc(Cl)cn23)c1O | 1.41 µM (active) | –
11 | COc1cc2c3nnc(-c4ccc(F)cc4)c-3cn(Cc3ccc(F)cc3)c2cc1OC | – | -11.8% [at 11.4 µM]
12 | C=CCc1cccc(/C=N/NC(=O)CCCNc2ccc(C)cc2)c1O | 15.8 µM (active) | –
13 | Cc1ccc(Cc2cnc(NC(=O)/C(C#N)=C/c3ccc(-c4cccc([N+](=O)[O-])c4)o3)s2)cc1 | – | -24.2%
14 | CN(C)CCNC(=O)c1cccc2nc3cccc(F)c3nc12 | 10 µM (active) | –
15 | COc1ccc(CC(N)c2csc(NC(=O)c3cccc(OC(F)(F)F)c3)n2)cc1 (stereo not given) | 28.2 µM (active) | –
16 | CCn1c2ccccc2c2cc(/C=N/NC(=O)c3ccc(O)cc3)ccc21 | – | -11.8%
17 | CN(C)CCNc1ccc(CO)c2sc3ccc(O)cc3c(=O)c12 | 0.631 µM (active) | –
18 | Cc1cccc(/C=N/NC(=O)c2cccc(Cl)c2)n1 | – | -14.3% [at 11.4 µM]
19 | COc1ccc(C(CCNC(C)c2ccccc2)c2ccc(F)cc2)cc1 (stereo not given) | – | -22.5%
20 | CC(=O)N/N=C/c1cc(C(C)(C)C)cc(/C=N/NC(C)=O)c1O | 3.16 µM (active) | –
21 | Cc1ccc(/C=C2\SC(=S)N(CCCC(=O)Nc3cccnc3)C2=O)cc1 | 3.98 µM (active) | –
22 | Cc1nc2ccc(NC(=O)c3cccc(S(=O)(=O)N(C)c4ccccc4)c3)cc2s1 | 3.55 µM (active) | –
23 | CCc1ccc(-c2csc(NC(=O)C3CC(=O)N(c4ccc5c(c4)OCCO5)C3)n2)cc1 (stereo not given) | 10 µM (active) | –
24 | O=C(c1ccco1)N1CCN(c2ccnc3cc(Cl)ccc23)CC1 | 14.1 µM (active) | –
25 | COc1ccc(/C=C/C(=O)c2cc3cccc(OC)c3oc2=O)cc1 | – | 30%
26 | CC1CCCCC1NC(=O)/C(C#N)=C/C=C/c1ccccc1[N+](=O)[O-] (stereo not given) | 3.55 µM (active) | –
27 | COc1ccccc1N1CCN(Cc2ccc(O)c3ncccc23)CC1 | 0.891 µM (active) | –

Row | SMILES | Potency | activity change, negative = inhibition
28 | Cc1ccnn1CC(=O)N/N=C/c1ccc([N+](=O)[O-])s1 | 15.8 µM (active) | –
29 | CNc1ccc(Br)cc(C(=O)/C=C/c2ccc3c(c2)OCO3)c1=O | – | -5.4% [at 11.4 µM]
30 | CN(Cc1ccccc1)C(=O)c1ccc(NC(=O)C2CCN(C(=O)OC(C)(C)C)CC2)cc1 | 7.08 µM (active) | –
31 | CC1=CC(C)(C)Nc2ccc(OC(=O)CN3C(=O)c4cccc5cccc(c45)C3=O)cc21 | 15.8 µM (active) | –
32 | O=C(/C=C/Nc1ccc(S(=O)(=O)Nc2ncccn2)cc1)c1ccc(Cl)c(Cl)c1 | – | -27%
33 | COc1ccc(CC2C(=O)NC(C)C(=O)N(C)C3Cc4ccc(cc4)Oc4cc(ccc4O)CC(C(=O)NC(C)C(=O)NC(C)C(=O)N2C)N(C)C3=O)cc1 (stereo not given) | 0.891 µM (active) | –
34 | CCN1CCN(CCCNC(=O)c2ccc(/C=C3/Sc4ccccc4N(Cc4ccccc4F)C3=O)cc2)CC1 | – | 12.2%
35 | c1cnc2c(c1)ccc1cccnc12 | 3.55 µM (active) | –
36 | CN(/N=C/c1cc(Br)cc(Br)c1O)c1cccc(C(F)(F)F)n1 | 11.2 µM (active) | –
37 | O=C(/C=C/c1ccccc1)c1cc(Br)ccc(=O)c1O | – | -15.1%
38 | COc1ccc(CC(N)c2csc(NC(=O)c3cc(C(C)(C)C)nn3Cc3ccccc3)n2)cc1 (stereo not given) | – | -13.8% [at 11.4 µM]
39 | Cn1c(SCC(=O)N/N=C/c2ccc([N+](=O)[O-])s2)nnc1-c1ccc(Cl)cc1 | 15.8 µM (active) | –
40 | COc1cccc(/C=N/NC(=O)Cn2nc(C)c([N+](=O)[O-])c2C)c1O | 8.91 µM (active) | –
41 | O=C(CCCN1C(=O)S/C(=C\c2ccccc2)C1=O)NNC(=O)c1ccccc1O | 2.24 µM (active) | –
42 | N#Cc1c(Oc2ccc3ccccc3c2)sc(C(=O)c2ccccc2)c1N | 14.1 µM (active) | –
43 | Cc1cc(C)c(C(=O)/C=C/c2ccc(C(C)C)cc2)c(=O)[nH]1 | 8.91 µM (active) | –
44 | CCOC(=O)c1c(SCCN2CCCCC2)n(-c2ccccc2)c(=S)n(-c2ccccc2)c1=O | 22.4 µM (active) | –
45 | Cc1ccc(C(C[N+](=O)[O-])Sc2ccc(N)cc2)cc1 (stereo not given) | – | 52% [at 11.4 µM]
46 | COc1ccc(/C=C2\SC(=S)N(CCCC(=O)NNC(=O)c3ccccc3O)C2=O)cc1 | 3.98 µM (active) | –
47 | O=C(Nc1nc(NC(=O)c2ccco2)n(-c2ccccc2)n1)c1ccccc1 | 6.31 µM (active) | –
48 | COc1cccc(CNc2nc3cc(-c4ccc(C(=O)N5CCN(C)CC5)cc4)sc3c(=O)n2C)c1 | 12.6 µM (active) | –
49 | O=C(CP(=O)(c1ccccc1)c1ccccc1)N/N=C/c1cc(Br)cc(Br)c1O | 1.78 µM (active) | –
50 | O=C(N/N=C/c1cc(Br)cc(Br)c1O)c1ccncc1 | 3.98 µM (active) | –
51 | Cc1cccc(OCCSc2nc3ncnc(N)c3[nH]2)c1 | – | -5.15%
52 | O=C(CCCN1C(=O)/C(=C/c2ccccc2Cl)SC1=S)NNC(=O)c1ccc(Cl)cc1Cl | 2.82 µM (active) | –
53 | O=C(NCc1ccccc1)C1=C[C@@H](c2csc3ccccc23)C[C@@H](OCCCCO)O1 | 3.55 µM (active) | –
54 | O=C(Nc1ccc(Br)cc1)c1cccc(OC(=S)N2CCOCC2)c1 | 2 µM (active) | –

Row | SMILES | Potency | activity change, negative = inhibition
55 | COc1cccc(/C=C2/SC(=S)N(CCCC(=O)Nc3ccc(O)cc3)C2=O)c1 | 3.16 µM (active) | –
56 | CC(C)(C)c1ccc(Oc2ccc(N)cc2)cc1 | 3.98 µM (active) | –
57 | COc1ccccc1CNc1nc(NCc2ccc(NC(C)=O)cc2)c2sccc2n1 | – | -22.7% [at 11.4 µM]
58 | CC(=O)NC(c1ccco1)c1ccc2cccnc2c1O (stereo not given) | 1.58 µM (active) | –
59 | CC(C)c1cccc(C(C)C)c1Nc1cn[nH]c1 | – | -9.58% [at 11.4 µM]
60 | COc1ccc(NC(=O)N2CCN(c3nc(-c4cccc(OC)c4)cs3)CC2)cc1 | 3.55 µM (active) | –
61 | N#Cc1ccc(/C=C\c2nccc3c2[nH]c2ccccc23)cc1 | – | -24% [at 11.4 µM]
62 | Cc1cc(O)c(C(C)C)cc1N=Cc1ccc(N(C)C)cc1 | – | 0.592% [at 11.4 µM]
63 | O=C(Nc1ccc(F)cc1)Nc1cc(OCC(F)(F)F)cc(OCC(F)(F)F)c1 | 3.98 µM (active) | –
64 | CC(C)(O)C#Cc1ccc([C@@H]2C[C@H]3CN(c4ccccc4)C(=O)[C@]34CCCN24)s1 | – | 51.4%
65 | CCOc1ccc(OCC)c(NC(=O)Nc2ccc3c(c2)N(C)C(=O)CS3)c1 | 22.4 µM (active) | –
66 | O=C(c1ccoc1)N1CCN(c2cc(-c3cccnc3)nc3cc(-c4cccc(Cl)c4)nn23)CC1 | 28.2 µM (active) | –
67 | O=C(C1CCC(CNS(=O)(=O)c2cccc3nsnc23)CC1)N1CC=C(c2ccccc2)CC1 (stereo not given) | 3.16 µM (active) | –
68 | CCOc1ccccc1NC(=O)N1CCC(c2nc3ccccc3[nH]2)CC1 | – | 28.9% [at 11.4 µM]
69 | CCc1ccc(-c2nc(CS(=O)CC(=O)NCc3ccco3)c(C)o2)cc1 (stereo not given) | 0.501 µM (active) | –
70 | O=C(O)CSc1cc(NS(=O)(=O)c2ccc(Cl)cc2)c2ccccc2c1O | 28.2 µM (active) | –
71 | O=c1nc(N/N=C/c2ccccn2)cn[nH]1 | 14.1 µM (active) | –
72 | CC(=O)NC(c1ccco1)c1cc(Cl)c2cccnc2c1O (stereo not given) | 7.94 µM (active) | –
73 | COc1cccc2c1C1COC3C4CC(C(=O)O)C(C(C2)N13)N4C (stereo not given) | 12.6 µM (active) | –
74 | NC(=S)n1[nH]c(-c2ccc([N+](=O)[O-])cc2)c(N=Nc2cccc(Cl)c2)c1=O | 3.55 µM (active) | –
75 | Clc1ccc2c(NCc3ccccc3)ccnc2c1 | 8.91 µM (active) | –
76 | O=C(CN1C(=O)c2ccccc2S1(=O)=O)c1ccc(O)c(O)c1 | 0.794 µM (active) | –
77 | COc1ccc([C@@]2(C(C)C)ON(c3ccccc3C(F)(F)F)C2=O)cc1 | – | -27.1% [at 11.4 µM]
78 | COCCCn1c(N)c(-c2nc3ccccc3n2C)c2nc3ccccc3nc21 | 17.8 µM (active) | –
79 | Cc1nc2ccccc2n1-c1nc(-c2ccco2)cc(C(F)(F)F)n1 | – | -23.8%
80 | Oc1ccc(C2CNCc3sccc32)cc1O (stereo not given) | – | -3.02%
